From PubChem
Most compounds without a hit are left out; they make up all but 8.9% or so of the library.
KB-3-1 tox – qHTS assay for MDR1-selective chemotherapeutics: Primary screen using the parental adenocarcinoma cell KB-3-1; Potency, µM (highest dose often 46.1 µM), usual class: cytotoxic; KB-3-1 viability, CellTiter-Glo ATP luminescence, 72 h; AID 1347075, 2019; 1.4% of 400,000 active; note: potency is the fitted concentration of half-maximal effect; % is set by controls: 0 for no effect and ±100 for the full control effect; nearly all actives have a fitted effect of over 60% in size
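Using CellTiter-Glo luminescence, growth of non-resistant KB-3-1 adenocarcinoma cells is assessed 72 h after pin-tool compound addition at 37 °C. Normalized responses across the concentration series yield fitted curves.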
SW480 rereplic – A quantitative high throughput screen for small molecules that induce DNA re-replication in SW480 colon adenocarcinoma cells; AID 624297, 2012; Potency, µM (titrated, usually from 46.1 µM), without a hit: at the highest dose re-replication activation, hits mostly activators; SW480 DNA re-replication, Hoechst DNA content imaging, 48 h; 1.8% of 340,000 active; note: potency is the fitted concentration of half-maximal effect; % of control where 0% means no effect; nearly all actives have a fitted effect of over 55% in size
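Image-based read-out: total Hoechst fluorescence of nuclei (405 nm excitation, 500-530 nm emission), with hits raising the fraction of high-intensity nuclei. SW480 colon cells incubated 48 hr with compounds at 37 C.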
D3 ag – qHTS of D3 Dopamine Receptor Agonist: qHTS | D(3) dopamine receptor (Homo sapiens), P35462 | D3R DiscoveRx beta-arrestin cells, luminescence, 90 min | max activation, % | 0.58% of 410,000 active | AID 652048, 2013; in the data active = max activation above about 30%; note: 0% is about no effect
Target sequence (P35462 whole entry, looked up): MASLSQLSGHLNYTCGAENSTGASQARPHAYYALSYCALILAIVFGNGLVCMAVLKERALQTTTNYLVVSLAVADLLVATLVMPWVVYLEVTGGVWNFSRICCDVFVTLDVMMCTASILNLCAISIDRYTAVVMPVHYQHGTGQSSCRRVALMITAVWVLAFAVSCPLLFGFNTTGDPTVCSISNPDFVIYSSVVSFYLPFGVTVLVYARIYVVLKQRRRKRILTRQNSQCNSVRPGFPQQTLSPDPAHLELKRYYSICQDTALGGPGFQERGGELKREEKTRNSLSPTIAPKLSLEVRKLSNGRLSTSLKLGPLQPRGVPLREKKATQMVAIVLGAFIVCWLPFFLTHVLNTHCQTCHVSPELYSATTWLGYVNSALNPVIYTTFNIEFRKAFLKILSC
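Agonist-mode cell screen: cells plated at 1500/well and incubated overnight at 37 °C, then exposed to library compounds for 90 min at 37 °C. Detection reagent was added for 30–60 min at room temperature, and luminescence was read.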
DRD3 antagonist – qHTS of D3 Dopamine Receptor Antagonist: qHTS; D3R cells, DiscoveRx beta-arrestin luminescence, antagonist mode; hits give low values; 2.5% of 360,000 active; D(3) dopamine receptor (Homo sapiens), P35462; max response, negative = inhibition, %; AID 652054, 2013; in the data active = max response below about -50%; inconclusive = no clear call, values can overlap the other calls; note: % is set by controls: 0 for no effect and ±100 for the full control effect
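Cells expressing the human receptor were seeded at 1500 cells/well, incubated overnight at 37 degrees C in 5% CO2, then exposed to library compounds with dopamine controls for 90 minutes at 37 degrees C before luminescent detection.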
MCF10A rereplic – A quantitative high throughput screen for small molecules that induce DNA re-replication in MCF 10a normal breast cells; AID 624296, 2012; MCF 10A DNA re-replication, Hoechst nuclear intensity, 48 h; 2.9% of 350,000 active; Potency, µM (doses to about 46.1 µM), for inactives: at the highest dose activity, positive = re-replication, actives largely listed as activators; note: potency is the fitted concentration of half-maximal effect; % of control where 0% means no effect; nearly all actives have a fitted effect of over 50% in size
KB-V1 cytotox – qHTS assay for MDR1-selective chemotherapeutics: Primary screen using the drug-selected MDR subline cells KB-V1; Potency, µM (series often up to 46.1 µM), actives largely listed as cytotoxic; 3.4% of 400,000 active; KB-V1 MDR cells viability, CellTiter-Glo, 72 h; note: potency is the fitted concentration of half-maximal effect; % is set by controls: 0 for no effect and ±100 for the full control effect; nearly all actives have a fitted effect of over 60% in size
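Compound-treated KB-V1 multidrug-resistant cells, 72 h, 37 degrees C; viability by CellTiter-Glo. Fitted qHTS curves give the values.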
* hit, by the source's call; i = inactive; ? = inconclusive; nt = no result given; ! = repeats disagree. Unless noted, calls come from the whole dose curve; as a rule, active = well fitted curve in the direction sought with a large enough effect; inconclusive = small, poorly fitted or top-dose-only effect, or another doubt; inactive = no such curve, though single readings can be large; an effect the other way counts as inactive or inconclusive.

SMILES	KB-3-1 tox	SW480 rereplic	D3 ag	DRD3 antagonist	MCF10A rereplic	KB-V1 cytotox
CSc1cccc(NC(=O)CN2CCN(Cc3ccccc3C)S2(=O)=O)c1	i	nt	-19	nt	nt	i
c1ccc2oc(C3=NNC(=NC4CC4)SC3)cc2c1	9.2µM*	?	-2	-21	12µM*	i
CCOC(=O)c1cccc(NC(=O)c2cnc3sc(N4CCOCC4)nn3c2=O)c1	i	nt	-14	nt	nt	i
O=C(CSc1ncc(-c2ccccc2)n1C1CCCC1)N1CCc2ccccc21	i	-7%	-35	-85*	0%	?
O=C(CSc1oc(-c2ccccc2)nc1S(=O)(=O)c1ccccc1)c1ccccc1	i	nt	53*	nt	nt	i
C[C@@H]1C[C@H](Nc2ccccc2)c2ccccc2N1C(=O)c1cccnc1	?	?	7	-13	13µM*	?
CCCCNc1nc(N)nc(-c2cc(Cl)ccc2O)n1	?	?	4	-17	21µM*	12µM*
CSc1ccc(OC2(C)CCN(Cc3ccc(OC(C)C)cc3)C2)cc1 (stereo not drawn)	i	nt	-7	?	nt	i
Nc1ccc(C(=O)N/N=C/c2sc(N3CCOCC3)nc2-c2ccccc2)cc1	i	-8%	4	5	15%	i
CC(=O)Nc1ccc(NC(=O)c2cc3c(=O)n(Cc4cccnc4)ccc3nc2C)cc1	i	nt	-3	nt	nt	i
COc1ccc2nc3oc(C(=O)NCc4ccccc4OC)cc3cc2c1	i	nt	5	nt	nt	i
OC[C@@H]1[C@@H](c2ccc(Cl)cc2)C(c2cccc(Cl)c2)=NN1c1ccccc1	i	2.3µM*	9	27	?	?
CN(C)c1ccc(/C=C/c2c[n+](C)cc3ccccc23)cc1	0.46µM*	nt	nt	nt	nt	i
O=C(C1CCC1)N1CCCc2cc(S(=O)(=O)N3CCN(c4cccc(Cl)c4)CC3)ccc21	i	nt	-8	nt	nt	i
N=C1SCC(=O)N1c1ccc(Cl)cc1	15µM*	?	2	3	0%	?
CCOc1ccc(C(=O)OCc2cc(=O)n3nc(C(C)C)sc3n2)cc1	i	nt	2	nt	nt	i
OC(CN1CCN(c2cccc(Cl)c2)CC1)C(c1ccccc1)c1ccccc1 (stereo not drawn)	i	-23%	-10	-72*	?	?
O=C(OC1CC2CC1[C@H]1CCCCN1C2=O)N1CCN(S(=O)(=O)c2ccccc2)CC1 (stereo partly drawn)	i	nt	2	-53*	nt	i
C/C(=N\NC(=O)CSCc1ccc([N+](=O)[O-])cc1)c1ccccc1O	i	?	-53	?	0%	21µM*
COc1cccc(C2=CC(c3ccc(OC)c(OC)c3OC)n3nnnc3N2)c1 (stereo not drawn)	i	-4%	2	9	2%	i
C[C@H]1O[C@@H](O[C@H]2[C@@H](O)C[C@H](O[C@H]3[C@@H](O)C[C@H](O[C@H]4CC[C@@]5(C)[C@H](CC[C@@H]6[C@@H]5C[C@@H](O)[C@]5(C)[C@@H](C7=CC(=O)OC7)CC[C@]65O)C4)O[C@@H]3C)O[C@@H]2C)C[C@H](O)[C@@H]1O	0.18µM*	0.41µM*	1	66	?	0.41µM*
COc1ccc(CNC(=O)C2CCN(S(=O)(=O)c3c(C)noc3/C=C/c3ccccc3F)CC2)cc1	nt	nt	7	nt	nt	nt
Oc1ccccc1Nc1nc(NCc2ccco2)c2ccccc2n1	i	0%	-8	25	?	i
COc1ccc(CCNC(=S)Nc2cc(C)cc(C)c2)cc1	i	2%	-6	-18	-6%	18µM*
Cc1c(C(=O)N2CCCCC2)oc2ccccc12	i	-2%	-13	1	0%	i
SMILES	KB-3-1 tox	SW480 rereplic	D3 ag	DRD3 antagonist	MCF10A rereplic	KB-V1 cytotox
CC(=O)Nc1ccc(S(=O)(=O)NCCC(=O)Nc2ccc(C)c(Cl)c2)cc1	i	-74%	1	-9	2%	i
Cc1cc(=O)oc2cc(OCC(O)CN3CCN(c4ccc(F)cc4)CC3)ccc12 (stereo not drawn)	i	-7%	3	?	0%	i
Cc1ccc(N=Cc2nc(-c3ccc(C)cc3)oc2O)cc1	i	?	2	9	6.5µM*	i
Cc1ccc2oc(-c3ccccc3)c(C(=O)O)c(=O)c2c1	i	13%	-2	-53*	?	i
Cc1cc(C)c2c(CC(=O)Nc3cc(C(F)(F)F)ccc3Cl)coc2c1	i	nt	6	nt	nt	i
CCOC(=O)c1sc2nc3c(SCCC#N)cc(C(=O)c4cc(F)ccc4O)cn3c(=O)c2c1C	i	19%	2	-6	18%	i
Cc1ccc(NC(=O)NCCOCCn2c(=O)oc3ccccc32)cc1C	i	nt	-8	nt	nt	i
COc1ccccc1NC(=O)CSC1=NCCN1	i	-692%	-6	5	-57%	i
CCOc1ccc2ccccc2c1C(=O)N[C@@H]1C(=O)N2[C@@H]1SC(C)(C)[C@@H]2C(=O)O	i	?	49*!	105	-1%	i
O=C(c1ccc2c(Cl)c3c(nc2c1)CCCC3)N1CCN(c2ccccc2F)CC1	i	nt	2	nt	nt	i
CN1CCc2c(sc(NC(=O)c3cc(Cl)sc3Cl)c2C(N)=O)C1	i	?	1	-2	23µM*	i
Nc1nc(-c2ccccn2)nc(N)c1Cc1ccccc1F	i	8%	4	-24	?	?
Cc1ccc2c(c1)N(CC(=O)N1CCCCCC1)C(=O)c1cccnc1O2	i	3%	0	12	1%	i
Cc1nc2ccccn2c1C(=O)Nc1ccc2c(c1)OCCO2	?	2%	3	0	1%	i
CCc1ccccc1NC(=O)C1CCN(S(=O)(=O)c2ccc3[nH]c(=O)ccc3c2)CC1	i	nt	-1	nt	nt	i
Cc1cccc(-c2nnc3n2N=C(c2ccccc2)CS3)c1	?	4%	-5	?	13%	8.2µM*
COC(=O)c1ccccc1NC(=O)CSc1nc2cccnc2n1C	i	11%	0	-4	-3%	i
